“And” between values parts separate entries of the source, which are not always exact repeats. Identical values can stand only once. About 1,600 (0.43%) of roughly 370,000 compounds were called active. This excerpt belongs to a sample that is enriched for actives. Unmarked numbers belong to inactive results. No stated cut-off is given here; in the data, active means inhibition above about 24%; inactive means the rest.

A word on the inhibition: it is the drop in the measured response relative to a control, in per cent.

This test deals with Major prion protein (Homo sapiens) (UniProt P04156). Briefly: inhibitors of human cell surface prion protein PrPC, primary screen, cell-based, TR-FRET (AID 720596). Further: 0% = median of the test wells and 100% = reference compound wells. The following applies: TR-FRET read-out, at 13.8 µM, hits give high values. For orientation: TR-FRET usually uses a lanthanide donor and a delayed reading to cut background.
Take `CCCC[C@H]1C2CC(OC(=O)NCc3ccccc3)C(C2)[C@H]2CCCCN21` (stereo partly drawn): the inhibition was -9.6%.
Regarding `CC1(C)Cc2ccccc2-c2[nH]c(=S)[nH]c(=O)c21`, the inhibition was 78.3% (active).
The value for `Cc1ccc(OC(=O)c2c(C)nn(-c3ccccc3)c2C)cc1` was 4.97%.
For `Cc1cc2cc(CNC(=O)c3ccc(S(=O)(=O)N4CCOCC4)cc3)ccc2[nH]1`, the inhibition is 27.4% (active).
The value for `O=C(CCCNS(=O)(=O)c1cccc2nsnc12)NCCN1CCN(c2ccccc2F)CC1` was -22.9%.
Turning to `Cn1cnc(S(=O)(=O)N2C[C@@H](O)COC[C@@H]3O[C@H](CC(=O)NC4CCC4)CC[C@H]32)c1`, the inhibition was 9.27%.
Regarding `CCOc1ccc(S(=O)(=O)N(CC(=O)O)c2ccccc2)cc1`, the inhibition was -3.25%.
On to `O=C(O)c1ccc(F)c(S(=O)(=O)Nc2ccccc2)c1`, for which the inhibition is -4.14%.
As for `CCC(C)NC(=O)N[C@@H](CCSC)C(=O)O` (stereo partly drawn), the inhibition was -4.34%.
For the compound `COC(=O)c1ccc(CSc2ccc(S(=O)(=O)N3CCCCC3)cn2)cc1`, the inhibition is 0.66%.
As to `Fc1ccc2[nH]c3c(N4CCSCC4)ncnc3c2c1`, the inhibition is 40.8% (active).
As to `CC1CC1C(=O)OCC(=O)Nc1cccc(F)c1` (stereo not drawn), the inhibition was -3.56%.
As to `CCOc1ccc(C2/C(=C(/O)c3ccc4c(c3)CC(C)O4)C(=O)C(=O)N2CCCn2ccnc2)cc1` (stereo not drawn), the inhibition was 1.98%.
On to `Cc1ccc(NC(=O)c2sc3nc(N)c(C#N)cc3c2N)cc1`, for which the inhibition is 29.7% (active).
On to `NC(=O)COc1ccc(NC(=O)c2ccccc2-c2ccccc2)cc1`, for which the inhibition is 2.41%.
In the case of `O=c1[nH]c(=O)n(Cc2ccco2)c2c1C(C(F)(F)F)(C(F)(F)F)N=C(c1ccco1)N2`, the inhibition was -1.08%.
As for `C=CCC[C@@H](CCCCC)OC(=O)/C=C/[C@@H](O)[C@H](O)C[C@H](O)CC=C`, the inhibition was -5.85%.
Consider `Oc1c(Cl)cc(Cl)c(Cl)c1Cc1c(O)c(Cl)cc(Cl)c1Cl`, for which the inhibition is 28.9% (active).
`CC(=O)c1sc2nc(SCC(=O)N3CCCCC3)[nH]c(=O)c2c1C`: the inhibition was 34.2% (active).
With `Cc1nnc(NC(=O)CSc2nc(C3CCCCC3)nc3ccccc23)s1`, the inhibition was 2.15%.
In the case of `OCC1(CO)CC2(C1)CC(CO)(CO)C2`, the inhibition is 2.39%.
For the compound `CCc1nc(SCC(=O)NNC(=O)c2ccc(C)cc2)c2ccccc2n1`, the inhibition was 97.6% (active).
As for `O=C(CN1CCCSc2ccccc21)N1CCN(S(=O)(=O)c2cccc(F)c2)CC1`, the inhibition was -1.47%.
Consider `Fc1ccc(COc2ccc(-c3nnco3)cc2)cc1`, for which the inhibition was 1.45%.
On to `CCOC(=O)c1c(-c2ccccc2)oc2ccc(OC(=O)N(C)C)cc12`, for which the inhibition is -3.58%.
Turning to `CCOc1ccc(Oc2c(Cl)cnn(-c3ccc(C)cc3)c2=O)cc1`, the inhibition was -10.9%.
The value for `COc1ccc(Cn2cc(COC(=O)N(C)Cc3ccccc3)nn2)cc1` was 6.15%.
For `Cc1ccc(C)c(S(=O)(=O)N2CCCOC2CNC(=O)C(=O)NC2CCCCC2)c1` (stereo not drawn) the value was -1.91%; for `O=C1CCCC2=C1C(c1cccs1)n1nc(SCc3ccccc3)nc1N2` (stereo not drawn), 50.8% (active).
Take `COc1ccc2c(c1)[C@@]13CCCCC1[C@@H](C2)NCC3` (stereo partly drawn): the inhibition was 1.48%.
For `Cc1c(NC(=O)CN2C(=O)C(=O)N(Cc3ccccc3)C2=O)c(=O)n(-c2ccccc2)n1C` the value was -0.02%.
As for `O=C(O)CCc1nc2cc(Cl)ccc2n(Cc2ccccc2)c1=O`, the inhibition was -3.72%.
As to `OCCCNc1nccc(-c2cc(Nc3cccc(Cl)c3)ncn2)n1`, the inhibition was 29.2% (active).
For `COc1ccc(CC(=O)NC(C)c2ccc(Cl)c(Cl)c2)cc1S(=O)(=O)N1CCOCC1` (stereo not drawn) the value was 4.45%; for `Cc1ccc(C)c(NC(=O)C2CC(=O)N(C(C)C)C2)c1` (stereo not drawn), 1.81%.
The value for `CCc1ccc(Oc2coc3cc(OC(=O)c4cc5ccccc5oc4=O)ccc3c2=O)cc1` was -6.51%.
For the compound `CC1=CC2=NC(=O)CC(C)(C(=O)N(CC(=O)NC(C)(C)C)Cc3ccccc3)N2C=C1` (stereo not drawn), the inhibition is -11.9%.
With `CN(C)C(=O)c1nc2ccc(Cl)cn2c1CNCc1cccc(OC(F)(F)F)c1`, the inhibition was -9.54%.
`Cc1c(S(=O)(=O)N2CC(C)CC(C)C2)c(=O)n(C)c(=O)n1C` (stereo not drawn): the inhibition is 5.95%.
`N#Cc1c(-c2cccs2)nc(SCC(=O)c2ccc(Br)cc2)[nH]c1=O`: the inhibition was 49.9% (active).
Turning to `COCn1c(C(O)c2ccccc2)cc2ccccc21` (stereo not drawn), the inhibition was 6.96%.
In the case of `COc1ccc(CN2CCC(c3nc4ccc(Cl)cc4[nH]3)CC2)cc1`, the inhibition was -13.1%.
On to `Cc1ccc(Cc2cncc(O)c2)cc1S(=O)(=O)O`, for which the inhibition was -7.2%.
In the case of `CN(Cc1c(F)cccc1Cl)S(=O)(=O)c1cccs1`, the inhibition was -6.92%.
Consider `CCCCn1c(SCc2ncc(-c3ccccc3)o2)nc2cc(S(N)(=O)=O)ccc21`, for which the inhibition is 2.37%.
For the compound `COc1cc2c(cc1OC)C(=O)NCC(C)(C)O2`, the inhibition was 6.88%.
The value for `COC(=O)CSc1nc(C2CC2)nc2ccccc12` was 34% (active); that for `O=C(Nc1ccc([N+](=O)[O-])cc1)C1CC12CCC2` (stereo not drawn) was 3.59%; that for `O=C(COC(=O)c1ccccc1SCC(=O)NC1CCCCC1)NC1CCCCC1` was 52.2% (active).
For `COc1ccccc1CNC(=O)c1cc(-c2cc(F)ccc2OC)n[nH]1`, the inhibition was -1.69%.
In the case of `Cc1sc(NC(=O)C2C3CCC(O3)C2C(=O)O)c(C(=O)OC(C)C)c1-c1ccc(Cl)cc1` (stereo not drawn), the inhibition is 7.78%.
As for `C=CCN(c1ccccc1C(=O)NCC(=O)OCC)S(=O)(=O)c1ccc(C)cc1`, the inhibition was 5.82%.
For `COc1cc(F)ccc1-c1cc(C(=O)NCC2CCCCC2)[nH]n1`, the inhibition is 9.68%.
`Cn1cc(CN2CCCCC2c2ccccn2)c(-c2ccc3c(c2)OCCO3)n1` (stereo not drawn): the inhibition was -3.25%.
Consider `Cc1ccc(NC(=O)C(=O)NCC2CCN(C(=O)c3cccc([N+](=O)[O-])c3)CC2)cc1`, for which the inhibition is -5.67%.
Turning to `O=C(Nc1ccccn1)C1CCN(S(=O)(=O)c2ccc3c(c2)OCCO3)CC1`, the inhibition was -7.97%.
With `CCN(CC(=O)NCc1ccc(F)cc1)S(=O)(=O)c1ccc(Cl)s1`, the inhibition is -0.88%.
Turning to `CCCCN(CC)C(=O)C1CCCN(S(=O)(=O)c2cccc3nsnc23)C1` (stereo not drawn), the inhibition was -27.1%.
In the case of `COc1ccc(/C=C/CN2CCCC(C(=O)c3cc(F)ccc3F)C2)cc1` (stereo not drawn), the inhibition is 3.26%.
For `C[C@H]1CN([C@@H](C)CO)C(=O)CCCn2cc(nn2)CO[C@@H]1CN(C)S(=O)(=O)c1cccs1`, the inhibition is 6.24%.
Take `CCC(C)(O)C(=O)OC1C(=O)OC2CC3C(C)=CC(=O)C(O)C3(C)C3C4(O)OCC23C1C(C)C4O` (stereo not drawn): the inhibition is 83.1% (active).
For `Cc1nc(CC(=O)NNS(=O)(=O)c2ccc(F)c(Cl)c2)cs1`, the inhibition was -3.65%.
With `COC(=O)C(c1ccccc1)N1CCCCCC1` (stereo not drawn), the inhibition was -4.88%.
For `CCCCC(=O)NC(c1ccc(OC)c(OC)c1)c1ccc2cccnc2c1O` (stereo not drawn), the inhibition is 28.6% (active).
Consider `COc1ccc(CCNC(=O)COc2ccc3c(c2)OCO3)cc1`, for which the inhibition was -3.21%.
In the case of `Cc1ccc(SCC(=O)NNC(=O)c2ccc(S(C)(=O)=O)cc2)cc1`, the inhibition was -1.94%.
In the case of `Cc1ccc(CN2CCCOCCS2(=O)=O)cc1`, the inhibition is 2.42%.
As to `CCOc1ccc(NC(=O)C2CC(=O)N=C(N)S2)cc1` (stereo not drawn), the inhibition is 3.27%.
As for `CCN(c1ccccc1)S(=O)(=O)c1ccc2[nH]c(=O)[nH]c2c1`, the inhibition was -6.81%.
Take `CN(C)S(=O)(=O)c1ccc(NC(=O)COC(=O)c2n[nH]c3ccccc23)cc1`: the inhibition is 0.47%.
For `O=C(CNC(=O)c1ccccc1)OC(C(=O)Nc1cc([N+](=O)[O-])ccc1F)c1ccccc1` (stereo not drawn) the value was 9.58%; for `O=C(Nc1ccc(N2CCN(C(=O)c3ccccc3)CC2)c(Cl)c1)c1cccnc1`, 26.1% (active); for `CC1(c2ccc3ccccc3c2)NC(=O)NC1=O` (stereo not drawn), 9.52%.
As for `O=S(=O)(c1ccccc1)N(Cc1cccc(F)c1)c1ccccc1`, the inhibition is 7.38%.
Regarding `c1ccc(CCC2=NCCn3cccc32)cc1`, the inhibition was -4.1% and -18.3%.
Take `Clc1ccc(-c2cc(COc3ccccc3)no2)cc1Cl`: the inhibition is -6.65%.
As for `Cc1nn(-c2ccccc2)c(=O)c2noc(C)c12`, the inhibition is 1.14%.
As for `CCC(C)N(C(=O)COC(=O)c1nc(Cl)ccc1Cl)C1CCS(=O)(=O)C1` (stereo not drawn), the inhibition is 5.66%.
Regarding `CSc1nnc(CNC(=O)c2ccccc2)n1-c1ccc(F)cc1`, the inhibition is 0.49%.
The value for `O=C(CSc1nc2c(c(=O)[nH]1)CCCC2)N1CCCCC1` was 3.4%.
Regarding `COc1cccc(NC(=S)C(C#N)=C2N(C)c3ccccc3N2C)c1`, the inhibition is -1.55%.
Regarding `O=C(N/N=C/c1c(O)n(C2CC2)c(=S)[nH]c1=O)c1ccccc1Cl`, the inhibition is 6.86%.
In the case of `CCc1c(C)nc2cc(C)[nH]n2c1=O`, the inhibition was 1.02%.
In the case of `CC(=O)c1c(C)[nH]c(C(=O)OCC(=O)Nc2c(C)n(C)n(-c3ccccc3)c2=O)c1C`, the inhibition was 6.5%.
As for `CCOC(=O)c1c(C)[nH]c(=S)c(C#N)c1-c1ccccc1`, the inhibition is 36.6% (active).
As for `COC(=O)c1c(-c2cccs2)csc1NC(=O)CSc1ncnc2sc(C)c(C)c12`, the inhibition is -2.84%.
Take `O=C(Cn1c(-c2cscn2)nc2ccccc21)Nc1ccc(Cl)cc1`: the inhibition was 16.8%.
As for `Cc1c(C)n2c(SCC(=O)N3CCCC3)nnc2[nH]c1=O`, the inhibition is -1.9%.

The values above are taken from PubChem BioAssay AID720596 (The Scripps Research Institute Molecular Screening Center, 2013).
